From article PMC7862700, “An all-to-all approach to the identification of sequence-specific readers for epigenetic DNA modifications on cytosine”

How the values were obtained:
Test in all cases: DAPPL (digital affinity profiling via proximity ligation, sequencing); 10 mM Tris-HCl pH 7.5, 50 mM NaCl, 1 mM DTT, 4% glycerol, room temperature, 30 min; GST-TFs on glutathione beads, 16-mer random dsDNA library, 0.1% formaldehyde crosslink after washing; high values mean tight binding
Settings in all cases: protein: recombinant; tags: N-terminal GST; dsDNA, one strand shown
FEV = target: T1, FEV (Homo sapiens, UniProt Q99581 1-238)
T1 sequence: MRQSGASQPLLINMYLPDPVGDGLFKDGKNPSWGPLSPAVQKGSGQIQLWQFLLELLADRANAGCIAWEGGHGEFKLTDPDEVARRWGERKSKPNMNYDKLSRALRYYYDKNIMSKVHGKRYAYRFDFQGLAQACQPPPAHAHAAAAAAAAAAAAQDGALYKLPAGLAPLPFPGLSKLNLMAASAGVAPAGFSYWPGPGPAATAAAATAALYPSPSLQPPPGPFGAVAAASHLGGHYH
In short: (§1)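 In yeast, human transcription factors were expressed with a GST fusion, then pulled down on glutathione beads and given DNA barcodes. Pooled with a tag-only sample, they were exposed to 200 nmole of a 16-mer random double-stranded DNA library (Tris/NaCl/DTT/glycerol buffer, room temperature, 30 min), washed, crosslinked with 0.1% formaldehyde, proximity-ligated using BsaI/T4 ligase for 1 h at 37 °C, PCR-amplified and read on an Illumina NextSeq500. Each hexamer's frequency of reads for a factor, divided by the matching frequency for the tag-only sample, gives the binding signal.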

ETV5 = ETV5 (Homo sapiens, UniProt P41161 1-510)
In short: as §1

SPIC = target: T2, SPIC (Homo sapiens, UniProt Q8N5J4 1-248)
T2 sequence: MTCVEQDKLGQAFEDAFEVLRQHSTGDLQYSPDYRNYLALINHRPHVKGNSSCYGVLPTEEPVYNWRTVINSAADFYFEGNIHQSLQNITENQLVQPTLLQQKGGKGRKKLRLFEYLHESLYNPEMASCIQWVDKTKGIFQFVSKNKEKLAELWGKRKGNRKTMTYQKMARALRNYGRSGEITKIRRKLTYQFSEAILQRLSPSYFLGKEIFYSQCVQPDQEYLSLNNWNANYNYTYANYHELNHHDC
In short: as §1

ELF4 = ELF4 (Homo sapiens, UniProt Q99607 1-663)
In short: as §1

ELK4 = target: T3, ELK4 (Homo sapiens, UniProt P28324-2 1-405)
T3 sequence: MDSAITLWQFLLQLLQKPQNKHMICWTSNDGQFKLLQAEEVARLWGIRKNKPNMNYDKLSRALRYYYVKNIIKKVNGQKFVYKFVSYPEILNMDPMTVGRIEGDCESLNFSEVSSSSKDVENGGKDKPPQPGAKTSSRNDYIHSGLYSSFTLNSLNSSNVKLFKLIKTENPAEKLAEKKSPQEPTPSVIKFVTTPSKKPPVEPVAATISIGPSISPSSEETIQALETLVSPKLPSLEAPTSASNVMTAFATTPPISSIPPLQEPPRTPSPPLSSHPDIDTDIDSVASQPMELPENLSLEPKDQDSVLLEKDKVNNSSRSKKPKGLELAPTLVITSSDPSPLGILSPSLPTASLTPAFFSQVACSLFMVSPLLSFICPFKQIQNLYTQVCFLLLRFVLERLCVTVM
In short: as §1

ETV2 = target: T4, ETV2 (Homo sapiens, UniProt O00321 1-342)
T4 sequence: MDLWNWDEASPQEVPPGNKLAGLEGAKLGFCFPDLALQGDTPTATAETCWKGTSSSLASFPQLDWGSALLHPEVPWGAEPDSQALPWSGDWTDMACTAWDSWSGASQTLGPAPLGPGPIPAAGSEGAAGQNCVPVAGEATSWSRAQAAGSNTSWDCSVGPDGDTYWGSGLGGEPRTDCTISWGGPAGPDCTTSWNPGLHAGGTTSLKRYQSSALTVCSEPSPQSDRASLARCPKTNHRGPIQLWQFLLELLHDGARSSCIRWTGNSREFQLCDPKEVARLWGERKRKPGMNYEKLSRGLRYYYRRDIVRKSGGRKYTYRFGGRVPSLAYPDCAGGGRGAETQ
In short: as §1

ETV1 = ETV1 (Homo sapiens, UniProt P50549 1-477)
In short: as §1

ERF = target: T5, ERF (Homo sapiens, UniProt P50548 1-548)
T5 sequence: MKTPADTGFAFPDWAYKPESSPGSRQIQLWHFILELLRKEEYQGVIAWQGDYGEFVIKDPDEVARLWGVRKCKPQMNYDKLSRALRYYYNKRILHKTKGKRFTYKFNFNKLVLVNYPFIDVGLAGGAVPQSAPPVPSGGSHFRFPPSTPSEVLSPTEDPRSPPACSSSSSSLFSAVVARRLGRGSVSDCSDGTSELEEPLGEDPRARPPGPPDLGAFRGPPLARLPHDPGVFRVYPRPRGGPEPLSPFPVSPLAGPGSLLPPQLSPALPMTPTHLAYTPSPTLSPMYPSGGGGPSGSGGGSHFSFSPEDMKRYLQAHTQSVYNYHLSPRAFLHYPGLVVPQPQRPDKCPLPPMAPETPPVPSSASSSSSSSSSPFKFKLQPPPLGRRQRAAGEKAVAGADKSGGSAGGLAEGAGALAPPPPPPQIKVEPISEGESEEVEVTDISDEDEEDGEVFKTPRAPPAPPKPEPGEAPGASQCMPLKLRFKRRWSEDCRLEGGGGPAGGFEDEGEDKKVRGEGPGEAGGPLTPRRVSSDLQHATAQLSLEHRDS
In short: as §1

ETV3L = target: T6, ETV3L (Homo sapiens, UniProt Q6ZN32 1-361)
T6 sequence: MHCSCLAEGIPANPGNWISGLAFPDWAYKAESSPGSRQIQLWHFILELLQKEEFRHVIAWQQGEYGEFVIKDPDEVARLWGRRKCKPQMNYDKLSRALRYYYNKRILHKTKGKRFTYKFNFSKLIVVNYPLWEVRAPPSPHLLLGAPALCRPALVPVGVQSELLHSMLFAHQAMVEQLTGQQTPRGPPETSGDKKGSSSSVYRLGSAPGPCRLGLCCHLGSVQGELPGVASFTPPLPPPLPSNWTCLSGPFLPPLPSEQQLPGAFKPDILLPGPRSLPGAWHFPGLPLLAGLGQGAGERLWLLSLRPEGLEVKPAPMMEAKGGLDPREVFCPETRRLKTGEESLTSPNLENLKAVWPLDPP
In short: as §1

ETS2 = target: T7, ETS2 (Homo sapiens, UniProt P15036 1-469)
T7 sequence: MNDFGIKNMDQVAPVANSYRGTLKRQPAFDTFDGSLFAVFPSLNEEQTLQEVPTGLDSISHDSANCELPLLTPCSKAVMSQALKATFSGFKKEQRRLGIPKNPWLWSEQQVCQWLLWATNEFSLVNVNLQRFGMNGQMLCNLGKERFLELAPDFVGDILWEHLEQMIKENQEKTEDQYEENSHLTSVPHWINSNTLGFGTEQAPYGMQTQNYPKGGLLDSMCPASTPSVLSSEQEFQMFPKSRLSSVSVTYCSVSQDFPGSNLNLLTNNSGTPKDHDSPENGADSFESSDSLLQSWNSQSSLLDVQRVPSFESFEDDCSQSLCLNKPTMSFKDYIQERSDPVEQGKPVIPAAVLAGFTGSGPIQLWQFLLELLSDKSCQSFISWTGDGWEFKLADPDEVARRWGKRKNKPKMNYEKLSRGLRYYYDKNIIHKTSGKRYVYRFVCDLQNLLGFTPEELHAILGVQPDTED
In short: as §1

SPDEF = target: T8, SPDEF (Homo sapiens, UniProt O95238 1-335)
T8 sequence: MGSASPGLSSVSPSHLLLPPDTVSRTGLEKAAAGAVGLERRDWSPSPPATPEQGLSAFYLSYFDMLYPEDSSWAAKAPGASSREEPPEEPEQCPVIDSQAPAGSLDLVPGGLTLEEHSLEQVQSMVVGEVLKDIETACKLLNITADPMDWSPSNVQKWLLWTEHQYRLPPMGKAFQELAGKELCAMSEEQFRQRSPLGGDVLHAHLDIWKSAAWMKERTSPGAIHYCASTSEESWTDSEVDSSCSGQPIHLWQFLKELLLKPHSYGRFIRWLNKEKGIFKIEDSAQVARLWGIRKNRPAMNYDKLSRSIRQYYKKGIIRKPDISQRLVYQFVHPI
In short: as §1

ETV3 = target: T9, ETV3 (Homo sapiens, UniProt P41162-2 1-143)
T9 sequence: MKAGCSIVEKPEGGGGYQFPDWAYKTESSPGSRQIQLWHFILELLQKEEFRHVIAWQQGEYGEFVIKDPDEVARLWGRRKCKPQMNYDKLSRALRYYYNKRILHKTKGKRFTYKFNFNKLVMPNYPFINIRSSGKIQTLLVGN
In short: as §1

ETV6 = ETV6 (Homo sapiens, UniProt P41212 1-452)
In short: as §1

ETV7 = target: T10, ETV7 (Homo sapiens, UniProt Q9Y603 1-341)
T10 sequence: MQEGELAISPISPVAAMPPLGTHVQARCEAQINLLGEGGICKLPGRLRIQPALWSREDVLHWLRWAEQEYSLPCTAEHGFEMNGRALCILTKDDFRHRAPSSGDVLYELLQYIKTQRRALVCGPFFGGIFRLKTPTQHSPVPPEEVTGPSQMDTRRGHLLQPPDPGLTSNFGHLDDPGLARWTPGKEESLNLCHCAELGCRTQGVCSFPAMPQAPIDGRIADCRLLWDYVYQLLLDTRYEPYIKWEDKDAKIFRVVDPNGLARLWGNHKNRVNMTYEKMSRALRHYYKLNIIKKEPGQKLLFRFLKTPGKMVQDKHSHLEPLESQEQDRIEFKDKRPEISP
In short: as §1

ELF4, sequence (Q99607 whole entry): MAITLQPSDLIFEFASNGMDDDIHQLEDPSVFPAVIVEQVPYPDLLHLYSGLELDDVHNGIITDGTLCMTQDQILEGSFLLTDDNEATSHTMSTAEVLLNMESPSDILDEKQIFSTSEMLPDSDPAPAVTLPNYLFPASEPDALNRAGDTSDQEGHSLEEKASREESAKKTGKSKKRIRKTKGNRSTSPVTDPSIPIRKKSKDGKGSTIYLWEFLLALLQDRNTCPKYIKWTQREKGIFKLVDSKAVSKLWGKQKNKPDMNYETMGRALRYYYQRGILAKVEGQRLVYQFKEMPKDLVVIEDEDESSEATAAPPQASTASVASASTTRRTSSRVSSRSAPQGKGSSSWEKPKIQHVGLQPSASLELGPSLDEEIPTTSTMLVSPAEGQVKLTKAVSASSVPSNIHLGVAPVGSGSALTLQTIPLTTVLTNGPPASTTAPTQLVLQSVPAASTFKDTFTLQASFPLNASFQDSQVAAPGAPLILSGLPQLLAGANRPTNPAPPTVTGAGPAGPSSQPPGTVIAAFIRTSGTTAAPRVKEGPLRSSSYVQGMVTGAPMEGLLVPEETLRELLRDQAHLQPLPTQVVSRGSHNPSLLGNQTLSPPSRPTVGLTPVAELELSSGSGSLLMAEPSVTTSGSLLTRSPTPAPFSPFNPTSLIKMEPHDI
ETV6, sequence (P41212 whole entry): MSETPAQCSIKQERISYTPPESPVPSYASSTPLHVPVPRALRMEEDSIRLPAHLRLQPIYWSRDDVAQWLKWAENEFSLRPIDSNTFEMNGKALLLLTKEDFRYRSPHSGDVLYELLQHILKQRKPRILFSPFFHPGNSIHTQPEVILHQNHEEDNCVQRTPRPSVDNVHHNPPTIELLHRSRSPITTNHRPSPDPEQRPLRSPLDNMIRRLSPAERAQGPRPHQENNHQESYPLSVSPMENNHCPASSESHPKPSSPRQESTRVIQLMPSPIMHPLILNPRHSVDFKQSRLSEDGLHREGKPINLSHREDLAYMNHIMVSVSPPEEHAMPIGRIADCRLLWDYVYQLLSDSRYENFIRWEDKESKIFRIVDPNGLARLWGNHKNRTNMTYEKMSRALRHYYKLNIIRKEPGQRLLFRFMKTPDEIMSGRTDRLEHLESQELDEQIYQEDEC
ETV5, sequence (P41161 whole entry): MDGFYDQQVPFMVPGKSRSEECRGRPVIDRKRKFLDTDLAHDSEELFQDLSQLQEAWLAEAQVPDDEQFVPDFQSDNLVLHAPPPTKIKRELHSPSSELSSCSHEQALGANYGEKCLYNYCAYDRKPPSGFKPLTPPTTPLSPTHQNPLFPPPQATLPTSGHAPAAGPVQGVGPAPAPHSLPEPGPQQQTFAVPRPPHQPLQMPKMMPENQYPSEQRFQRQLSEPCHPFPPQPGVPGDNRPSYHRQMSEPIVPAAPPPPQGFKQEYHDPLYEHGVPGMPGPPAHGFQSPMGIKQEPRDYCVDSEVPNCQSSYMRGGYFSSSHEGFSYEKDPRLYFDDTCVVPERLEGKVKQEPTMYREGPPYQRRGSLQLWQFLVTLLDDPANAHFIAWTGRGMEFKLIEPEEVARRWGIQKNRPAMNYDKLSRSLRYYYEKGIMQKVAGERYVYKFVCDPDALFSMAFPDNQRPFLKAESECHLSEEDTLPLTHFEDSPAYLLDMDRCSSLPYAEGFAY
ETV1, sequence (P50549 whole entry): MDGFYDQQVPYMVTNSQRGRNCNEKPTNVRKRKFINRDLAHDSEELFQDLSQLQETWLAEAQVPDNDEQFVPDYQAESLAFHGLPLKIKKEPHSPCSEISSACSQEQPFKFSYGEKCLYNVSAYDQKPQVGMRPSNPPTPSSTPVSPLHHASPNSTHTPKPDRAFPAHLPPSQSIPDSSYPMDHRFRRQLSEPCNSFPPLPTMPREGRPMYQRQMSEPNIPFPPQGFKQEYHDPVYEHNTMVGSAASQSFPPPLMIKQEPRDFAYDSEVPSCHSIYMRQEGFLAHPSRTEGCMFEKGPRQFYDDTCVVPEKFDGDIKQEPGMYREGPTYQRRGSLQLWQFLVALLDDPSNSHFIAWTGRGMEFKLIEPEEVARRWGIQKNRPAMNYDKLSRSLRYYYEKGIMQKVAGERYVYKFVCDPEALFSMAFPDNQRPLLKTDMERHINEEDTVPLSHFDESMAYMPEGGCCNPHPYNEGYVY

CCCATG
binding signal (FEV): 1.06 fold enrichment (6-mer frequency, TF over GST control)
binding signal (ETV5): 1.09 fold enrichment (6-mer frequency, TF over GST control)
binding signal (SPIC): 1.02 fold enrichment (6-mer frequency, TF over GST control)
binding signal (ELF4): 1.12 fold enrichment (6-mer frequency, TF over GST control)
binding signal (ELK4): 1.18 fold enrichment (6-mer frequency, TF over GST control)
binding signal (ETV2): 1.02 fold enrichment (6-mer frequency, TF over GST control)
binding signal (ETV1): 1.01 fold enrichment (6-mer frequency, TF over GST control)
binding signal (ERF): 1.14 fold enrichment (6-mer frequency, TF over GST control)
binding signal (ETV3L): 1.11 fold enrichment (6-mer frequency, TF over GST control)
binding signal (ETS2): 1.02 fold enrichment (6-mer frequency, TF over GST control)
binding signal (SPDEF): 1.1 fold enrichment (6-mer frequency, TF over GST control)
binding signal (ETV3): 1.14 fold enrichment (6-mer frequency, TF over GST control)
binding signal (ETV6): 1.12 fold enrichment (6-mer frequency, TF over GST control)

GTCCAC
binding signal (FEV): 1.08 fold enrichment (6-mer frequency, TF over GST control)
binding signal (ETV5): 1.07 fold enrichment (6-mer frequency, TF over GST control)
binding signal (SPIC): 1.05 fold enrichment (6-mer frequency, TF over GST control)
binding signal (ELF4): 1.06 fold enrichment (6-mer frequency, TF over GST control)
binding signal (ELK4): 1.07 fold enrichment (6-mer frequency, TF over GST control)
binding signal (ETV2): 1.14 fold enrichment (6-mer frequency, TF over GST control)
binding signal (ERF): 1.07 fold enrichment (6-mer frequency, TF over GST control)
binding signal (ETV3L): 1.12 fold enrichment (6-mer frequency, TF over GST control)
binding signal (ETS2): 1.05 fold enrichment (6-mer frequency, TF over GST control)
binding signal (ETV7): 1.01 fold enrichment (6-mer frequency, TF over GST control)
binding signal (ETV6): 1.03 fold enrichment (6-mer frequency, TF over GST control)
